Here are results for 1 sequence from publication PMC7862700, “An all-to-all approach to the identification of sequence-specific readers for epigenetic DNA modifications on cytosine”.

What all share (assay): DAPPL (digital affinity profiling via proximity ligation, sequencing); 10 mM Tris-HCl pH 7.5, 50 mM NaCl, 1 mM DTT, 4% glycerol, room temperature, 30 min; GST-TFs on glutathione beads, 16-mer random dsDNA library, 0.1% formaldehyde crosslink after washing; high values mean tight binding
Details in all cases: protein: recombinant; tags: N-terminal GST; dsDNA, one strand shown

One test concerns the target T1, GABPA (Homo sapiens, UniProt Q06546 1-454).
T1 sequence: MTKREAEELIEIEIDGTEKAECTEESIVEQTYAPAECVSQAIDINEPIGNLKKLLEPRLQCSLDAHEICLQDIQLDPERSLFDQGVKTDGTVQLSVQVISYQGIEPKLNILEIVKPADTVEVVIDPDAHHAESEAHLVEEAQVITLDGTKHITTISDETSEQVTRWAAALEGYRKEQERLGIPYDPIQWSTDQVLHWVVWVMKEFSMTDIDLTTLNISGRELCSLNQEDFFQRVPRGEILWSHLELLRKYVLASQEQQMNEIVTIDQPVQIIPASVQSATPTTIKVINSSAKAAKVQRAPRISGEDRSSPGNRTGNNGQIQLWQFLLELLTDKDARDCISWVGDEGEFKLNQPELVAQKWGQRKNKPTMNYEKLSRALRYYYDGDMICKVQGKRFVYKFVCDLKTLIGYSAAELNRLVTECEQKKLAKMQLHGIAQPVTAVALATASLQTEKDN
An outline of the steps: (§1)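 Human transcription factors were made in yeast as GST fusions, captured on glutathione beads and barcoded with DNA. With a tag-only sample included, the pool was incubated with 200 nmole of a random double-stranded 16-mer DNA library in Tris/NaCl/DTT/glycerol buffer at room temperature for 30 min, then crosslinked with 0.1% formaldehyde after washing, ligated by proximity, amplified and sequenced. For binding signal, each hexamer's read frequency for a factor is divided by its frequency for the tag-only sample.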

For a further test, the target named is T2, ERG (Homo sapiens, UniProt P11308 1-479).
T2 sequence: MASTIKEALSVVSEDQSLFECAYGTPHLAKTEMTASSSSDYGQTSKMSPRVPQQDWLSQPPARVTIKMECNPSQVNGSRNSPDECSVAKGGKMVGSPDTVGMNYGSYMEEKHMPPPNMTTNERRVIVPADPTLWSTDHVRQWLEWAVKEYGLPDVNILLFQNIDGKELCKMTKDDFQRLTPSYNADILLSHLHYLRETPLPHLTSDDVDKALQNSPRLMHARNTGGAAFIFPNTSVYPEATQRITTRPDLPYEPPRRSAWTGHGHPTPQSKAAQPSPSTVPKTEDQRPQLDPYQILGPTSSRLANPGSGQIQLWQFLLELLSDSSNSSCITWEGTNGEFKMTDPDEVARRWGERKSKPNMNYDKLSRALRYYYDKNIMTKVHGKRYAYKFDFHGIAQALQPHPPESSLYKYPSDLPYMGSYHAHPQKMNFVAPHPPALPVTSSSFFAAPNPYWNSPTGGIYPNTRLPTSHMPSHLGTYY
An outline of the steps: as §1

Another test deals with T3, EHF (Homo sapiens, UniProt Q9NZC4 1-300).
T3 sequence: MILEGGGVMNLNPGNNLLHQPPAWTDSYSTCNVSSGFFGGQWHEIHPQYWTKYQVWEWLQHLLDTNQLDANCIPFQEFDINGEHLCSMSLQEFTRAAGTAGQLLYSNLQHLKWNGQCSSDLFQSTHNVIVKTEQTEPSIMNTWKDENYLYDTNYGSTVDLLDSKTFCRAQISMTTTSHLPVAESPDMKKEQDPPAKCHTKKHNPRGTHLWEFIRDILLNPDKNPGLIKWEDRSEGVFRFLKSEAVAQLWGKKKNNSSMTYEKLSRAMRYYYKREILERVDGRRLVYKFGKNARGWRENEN
An outline of the steps:
as §1

For another test, the target named is SPIB (Homo sapiens, UniProt Q01892 1-262). An outline of the steps:
as §1

In a further test the target is T4, ELK3 (Homo sapiens, UniProt P41970 1-407).
T4 sequence: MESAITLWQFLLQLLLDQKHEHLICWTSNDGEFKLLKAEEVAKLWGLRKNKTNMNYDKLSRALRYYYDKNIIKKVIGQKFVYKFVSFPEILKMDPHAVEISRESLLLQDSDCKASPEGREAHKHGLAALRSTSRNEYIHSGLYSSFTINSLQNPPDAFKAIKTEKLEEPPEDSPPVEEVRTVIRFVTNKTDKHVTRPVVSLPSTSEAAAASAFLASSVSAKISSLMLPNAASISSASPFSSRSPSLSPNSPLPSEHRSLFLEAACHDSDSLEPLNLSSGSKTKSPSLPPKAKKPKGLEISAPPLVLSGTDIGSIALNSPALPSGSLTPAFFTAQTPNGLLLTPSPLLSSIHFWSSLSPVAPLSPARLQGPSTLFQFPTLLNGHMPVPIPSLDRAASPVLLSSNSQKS
An outline of the steps:
as §1

The next test concerns the target T5, SPIC (Homo sapiens, UniProt Q8N5J4 1-248).
T5 sequence: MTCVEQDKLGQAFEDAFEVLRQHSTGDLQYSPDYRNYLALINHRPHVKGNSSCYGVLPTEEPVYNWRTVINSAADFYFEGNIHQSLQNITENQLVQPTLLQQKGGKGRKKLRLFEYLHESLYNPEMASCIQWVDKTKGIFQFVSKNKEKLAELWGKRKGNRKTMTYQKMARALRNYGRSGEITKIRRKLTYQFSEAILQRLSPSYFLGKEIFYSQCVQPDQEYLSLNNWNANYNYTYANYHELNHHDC
The method in brief: as §1

A further test concerns the target ELF4 (Homo sapiens, UniProt Q99607 1-663). An outline of the steps: as §1
In another test the target is T6, ELK4 (Homo sapiens, UniProt P28324-2 1-405).
T6 sequence: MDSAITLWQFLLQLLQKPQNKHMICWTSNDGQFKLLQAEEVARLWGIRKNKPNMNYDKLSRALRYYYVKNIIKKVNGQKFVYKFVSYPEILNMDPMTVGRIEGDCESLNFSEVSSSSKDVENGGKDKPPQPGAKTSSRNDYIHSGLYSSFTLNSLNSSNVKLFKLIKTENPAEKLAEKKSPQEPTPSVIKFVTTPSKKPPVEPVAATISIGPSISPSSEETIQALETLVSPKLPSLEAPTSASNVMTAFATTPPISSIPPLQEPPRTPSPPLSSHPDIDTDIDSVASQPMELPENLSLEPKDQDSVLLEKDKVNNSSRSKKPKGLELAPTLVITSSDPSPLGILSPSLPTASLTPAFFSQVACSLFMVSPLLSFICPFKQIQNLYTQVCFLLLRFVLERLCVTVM
The method in brief:
as §1

For another test, the target named is T7, ERF (Homo sapiens, UniProt P50548 1-548).
T7 sequence: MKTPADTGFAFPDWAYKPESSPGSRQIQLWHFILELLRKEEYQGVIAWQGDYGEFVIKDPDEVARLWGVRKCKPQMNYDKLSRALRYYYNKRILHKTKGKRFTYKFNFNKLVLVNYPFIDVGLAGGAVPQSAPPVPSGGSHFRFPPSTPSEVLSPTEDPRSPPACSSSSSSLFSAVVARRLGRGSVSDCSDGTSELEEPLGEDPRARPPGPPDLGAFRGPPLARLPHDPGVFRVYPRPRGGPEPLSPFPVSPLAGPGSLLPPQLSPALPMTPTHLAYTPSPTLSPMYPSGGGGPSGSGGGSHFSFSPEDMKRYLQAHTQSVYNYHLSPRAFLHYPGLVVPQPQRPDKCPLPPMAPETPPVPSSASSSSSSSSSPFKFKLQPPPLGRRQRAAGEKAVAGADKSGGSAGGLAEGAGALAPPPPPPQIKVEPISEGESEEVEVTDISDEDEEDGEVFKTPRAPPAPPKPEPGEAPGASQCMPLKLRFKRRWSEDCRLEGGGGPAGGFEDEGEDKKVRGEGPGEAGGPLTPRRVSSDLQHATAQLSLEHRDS
The method in brief: as §1

The next test addresses T8, ETV3L (Homo sapiens, UniProt Q6ZN32 1-361).
T8 sequence: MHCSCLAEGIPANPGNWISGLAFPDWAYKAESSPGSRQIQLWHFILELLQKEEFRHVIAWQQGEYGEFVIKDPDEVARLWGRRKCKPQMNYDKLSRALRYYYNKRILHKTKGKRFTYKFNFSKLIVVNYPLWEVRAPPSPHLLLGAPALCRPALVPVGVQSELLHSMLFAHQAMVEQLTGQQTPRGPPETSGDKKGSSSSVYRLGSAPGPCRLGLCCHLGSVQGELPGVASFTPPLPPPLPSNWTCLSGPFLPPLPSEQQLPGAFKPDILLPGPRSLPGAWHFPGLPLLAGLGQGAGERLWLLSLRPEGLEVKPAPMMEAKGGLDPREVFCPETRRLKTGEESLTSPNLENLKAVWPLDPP
An outline of the steps: as §1

A further test addresses T9, ETS2 (Homo sapiens, UniProt P15036 1-469).
T9 sequence: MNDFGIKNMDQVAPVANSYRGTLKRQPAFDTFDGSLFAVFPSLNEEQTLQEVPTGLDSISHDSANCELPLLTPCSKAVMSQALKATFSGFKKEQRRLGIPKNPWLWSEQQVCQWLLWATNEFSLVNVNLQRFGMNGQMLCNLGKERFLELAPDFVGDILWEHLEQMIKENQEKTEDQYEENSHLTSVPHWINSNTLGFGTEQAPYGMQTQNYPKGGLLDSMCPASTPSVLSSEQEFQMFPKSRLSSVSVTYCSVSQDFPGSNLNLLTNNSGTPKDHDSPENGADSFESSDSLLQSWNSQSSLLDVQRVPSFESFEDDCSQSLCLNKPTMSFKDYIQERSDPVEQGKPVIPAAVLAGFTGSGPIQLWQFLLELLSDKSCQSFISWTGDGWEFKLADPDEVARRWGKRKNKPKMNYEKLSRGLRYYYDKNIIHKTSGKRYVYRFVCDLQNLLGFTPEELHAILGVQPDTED
An outline of the steps:
as §1

The next test concerns the target T10, ETV7 (Homo sapiens, UniProt Q9Y603 1-341).
T10 sequence: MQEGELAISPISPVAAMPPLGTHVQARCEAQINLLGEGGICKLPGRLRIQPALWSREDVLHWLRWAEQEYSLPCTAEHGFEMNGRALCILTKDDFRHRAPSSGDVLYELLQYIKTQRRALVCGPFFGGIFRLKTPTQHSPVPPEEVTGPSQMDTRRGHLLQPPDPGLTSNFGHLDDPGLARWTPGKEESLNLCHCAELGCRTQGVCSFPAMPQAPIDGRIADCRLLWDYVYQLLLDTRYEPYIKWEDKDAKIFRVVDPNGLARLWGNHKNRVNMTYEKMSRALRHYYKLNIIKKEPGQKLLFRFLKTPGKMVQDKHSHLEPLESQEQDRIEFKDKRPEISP
The method in brief:
as §1

Another test deals with ETV6 (Homo sapiens, UniProt P41212 1-452). The method in brief:
as §1

ETV6, sequence (P41212 whole entry): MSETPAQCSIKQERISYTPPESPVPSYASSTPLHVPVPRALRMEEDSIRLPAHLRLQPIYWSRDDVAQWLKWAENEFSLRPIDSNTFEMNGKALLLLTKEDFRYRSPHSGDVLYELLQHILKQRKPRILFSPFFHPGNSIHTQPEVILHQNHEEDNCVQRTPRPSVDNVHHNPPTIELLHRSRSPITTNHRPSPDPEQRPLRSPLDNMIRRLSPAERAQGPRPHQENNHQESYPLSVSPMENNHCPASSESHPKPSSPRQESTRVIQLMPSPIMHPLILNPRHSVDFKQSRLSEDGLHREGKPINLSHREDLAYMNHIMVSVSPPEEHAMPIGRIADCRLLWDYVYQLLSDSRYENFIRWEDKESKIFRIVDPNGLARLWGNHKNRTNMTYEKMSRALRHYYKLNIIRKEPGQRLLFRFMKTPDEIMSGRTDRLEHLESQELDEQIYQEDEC
SPIB, sequence (Q01892 whole entry): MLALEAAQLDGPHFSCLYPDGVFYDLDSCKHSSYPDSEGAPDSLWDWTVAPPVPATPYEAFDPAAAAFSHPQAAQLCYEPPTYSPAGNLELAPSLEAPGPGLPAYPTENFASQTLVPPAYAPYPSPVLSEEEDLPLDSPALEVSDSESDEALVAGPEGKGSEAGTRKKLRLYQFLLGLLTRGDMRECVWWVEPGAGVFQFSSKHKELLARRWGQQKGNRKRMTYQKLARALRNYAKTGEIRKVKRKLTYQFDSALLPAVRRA
ELF4, sequence (Q99607 whole entry): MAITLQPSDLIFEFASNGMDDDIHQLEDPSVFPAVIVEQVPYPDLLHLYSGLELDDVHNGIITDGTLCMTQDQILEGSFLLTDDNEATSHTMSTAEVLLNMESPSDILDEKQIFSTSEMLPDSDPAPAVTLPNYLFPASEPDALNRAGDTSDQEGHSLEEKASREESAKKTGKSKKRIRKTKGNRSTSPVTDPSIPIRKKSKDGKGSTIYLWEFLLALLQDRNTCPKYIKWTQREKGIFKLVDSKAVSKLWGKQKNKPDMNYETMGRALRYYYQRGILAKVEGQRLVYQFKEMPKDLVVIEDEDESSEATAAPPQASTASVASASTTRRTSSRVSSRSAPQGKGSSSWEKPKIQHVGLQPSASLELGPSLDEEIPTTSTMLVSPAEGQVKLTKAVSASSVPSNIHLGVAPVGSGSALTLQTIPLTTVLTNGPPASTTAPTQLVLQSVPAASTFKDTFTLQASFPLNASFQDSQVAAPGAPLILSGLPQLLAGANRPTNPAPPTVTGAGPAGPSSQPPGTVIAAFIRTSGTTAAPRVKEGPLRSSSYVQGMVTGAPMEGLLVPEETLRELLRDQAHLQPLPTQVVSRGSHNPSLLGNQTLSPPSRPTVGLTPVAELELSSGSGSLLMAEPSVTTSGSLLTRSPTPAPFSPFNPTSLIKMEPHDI

For the sequence GGTAAC, the binding signal with GABPA is 1.03 fold enrichment (6-mer frequency, TF over GST control); with ERG, 1.01 fold enrichment (6-mer frequency, TF over GST control); with EHF, 1.09 fold enrichment (6-mer frequency, TF over GST control); in the test with SPIB, 1.02 fold enrichment (6-mer frequency, TF over GST control); with ELK3, 1 fold enrichment (6-mer frequency, TF over GST control); in the test with SPIC, 1.03 fold enrichment (6-mer frequency, TF over GST control). In addition, the binding signal with ELF4 was 1.01 fold enrichment (6-mer frequency, TF over GST control); with ELK4 it was 1.03 fold enrichment (6-mer frequency, TF over GST control); in the test with ERF, 1 fold enrichment (6-mer frequency, TF over GST control); with ETV3L, 1 fold enrichment (6-mer frequency, TF over GST control); with ETS2, 1.02 fold enrichment (6-mer frequency, TF over GST control); with ETV7 it was 1.05 fold enrichment (6-mer frequency, TF over GST control). Also, the binding signal with ETV6 was 1.04 fold enrichment (6-mer frequency, TF over GST control).
